Results from PubChem BioAssay (NCATS).
Values without a mark were called inactive. The source made the active and inactive calls. The rule behind the calls is not given here.

What follows are compounds tested on HIV-1 nucleocapsid protein NCp7 (binding to TG oligonucleotide) (assay: HIV Nucleocapsid (AID 346;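 note: potency is for inhibitors that block NC binding and lower polarization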)). Conditions: HIV-1 NC / fluorescein-TGTGTGTG probe, fluorescence polarization.
In short: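 Reagents dispensed (10 nM TG4xF, 100 nM HIV-1 NC), plates spun, compounds pin-transferred, then incubated 1 hr at room temperature before FP imaging. Buffer: Hepes pH 7.5, 250mM NaCl, 1uM ZnCl2, 100 uM TCEP, 5 mM 2-mercaptoethanol.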
Potency is the fitted concentration of half-maximal effect.

| Compound | Potency |
| --- | --- |
| O=C(c1cccc(F)c1)N1CCC[C@@]2(CCN(c3ccncc3)C2)C1 | > 20 µM |
| O=C(c1ccncc1)N1CCC2(CCN(Cc3ccccc3)CC2)CC1 | > 20 µM |
| Cc1nc2cnc(N3CCN(C)CC3)nc2n(Cc2ccc(F)cc2)c1=O | > 20 µM |
| O=C(c1cccc(F)c1)N1CCC2(CCCN(Cc3cc(C(F)(F)F)cc(C(F)(F)F)c3)C2)CC1 | > 20 µM |
| Cc1noc(C)c1-c1nccc(NC2CC2)n1 | > 20 µM |
| O=C(c1cc(C(F)(F)F)cc(C(F)(F)F)c1)N1CCC2(CCCN(c3ccccn3)C2)CC1 | > 20 µM |
| COc1ccc(C(=O)N2CCC[C@@]3(CCN(C(=O)Nc4ccccc4)C3)C2)cc1 | > 20 µM |
| COc1ccc(NC(=O)N2CC3(CCN(S(C)(=O)=O)CC3)C2)cc1 | > 20 µM |
| CN(C)C(=O)c1ccc(-c2nc(NC3CCNCC3)c3ccccc3n2)cc1 | > 20 µM |
| CN(Cc1ccco1)c1cc(-c2cccc(NS(C)(=O)=O)c2)ncn1 | > 20 µM |
| CN(Cc1ccco1)c1ncnc2ccc(-c3ccoc3)cc12 | > 20 µM |
| O=c1c(-c2cccs2)nc2cnc(N3CCNCC3)nc2n1-c1ccccc1 | 12.2 µM |
| CN1CCN(c2ccnc(-c3ccccc3C(F)(F)F)n2)CC1 | > 20 µM |
| Cc1noc(C)c1C(=O)N1CCC2(CCN(C(=O)NC(C)C)CC2)CC1 | > 20 µM |
| COc1ccc(-c2nc3cnc(N4CCOCC4)nc3n(C)c2=O)cc1 | > 20 µM |
| O=C(c1ccncc1)N1CCC[C@@]2(CCN(c3ccccc3)C2)C1 | > 20 µM |
| COCCn1c(=O)c(C)nc2cnc(Nc3ccccc3)nc21 | > 20 µM |
| Cn1cccc1C(=O)N1CCC2(CC1)CCN(c1ncccn1)CC2 | > 20 µM |
| O=c1c(-c2ccccc2)nc2cncnc2n1C1CC1 | > 20 µM |
| Cn1c(=O)c(-c2ccc(Cl)cc2)nc2cnc(OCc3ccccc3)nc21 | > 20 µM |

| Compound | Potency |
| --- | --- |
| CCNc1ncc2nc(-c3cc(F)cc(F)c3)c(=O)n(Cc3ccc(F)cc3)c2n1 | > 4 µM |
| Cc1cnc(CNc2ccnc(-c3ccc(N(C)C)cc3)n2)cn1 | > 20 µM |
| CN(C)c1ccc(-c2cncnc2NCc2cccs2)cc1 | > 20 µM |
| COc1ncc2nc(CCc3ccccc3)c(=O)n(Cc3ccc(F)cc3)c2n1 | > 20 µM |
| O=C(c1ccncc1)N1CCC2(CCN(Cc3cc(C(F)(F)F)cc(C(F)(F)F)c3)CC2)CC1 | > 20 µM |
| Cn1cccc1C(=O)N1CCC2(CCN(C(=O)Nc3cccc(F)c3)CC2)CC1 | > 20 µM |
| COc1cccc(-c2cc(N(C)Cc3ccco3)ncn2)c1 | > 20 µM |
| CC(C)CN1CCC2(CC1)CCN(C(=O)c1csnn1)CC2 | > 20 µM |
| COc1ccc(C(=O)N2CCC3(CCCN(Cc4ccncc4)C3)CC2)cc1 | > 20 µM |
| O=C(c1cccc(F)c1)N1CCC2(CCCN(Cc3ccncc3)C2)CC1 | > 20 µM |
| CN(Cc1ccco1)c1ncnc2ccc(-c3ccc4c(c3)OCO4)cc12 | > 20 µM |
| COc1ccc(NC(=O)N2CC[C@@]3(CCCN(C(C)=O)C3)C2)cc1 | > 20 µM |
| COc1ccc(NC(=O)N2CC3(CCN(C(=O)c4cccn4C)CC3)C2)cc1 | > 20 µM |
| Cc1cnc(CNc2ncncc2-c2c(C)noc2C)cn1 | > 20 µM |
| CC(=O)NCCNc1ncncc1-c1ccc(N(C)C)cc1 | > 20 µM |
| CCNc1ncc2nc(-c3ccc(OC)cc3)c(=O)n(Cc3cccc(OC)c3)c2n1 | 4.61 µM (active) |
| N#Cc1cccc(-c2cncnc2NCc2cccnc2)c1 | > 20 µM |
| Cc1cnc(CNc2nc(-c3ccccc3Cl)nc3ccccc23)cn1 | > 20 µM |
| COc1ccc(Oc2ncc3nc(-c4ccc(OC)cc4)c(=O)n(C)c3n2)cc1 | > 20 µM |
| COCCn1c(=O)c(-c2ccc(F)c(F)c2)nc2cncnc21 | > 20 µM |
